Among the test systems are RPMI-8226 leukemia; OVCAR-8 ovarian; OVCAR-5 ovarian; OVCAR-4 ovarian; SK-OV-3 ovarian; IGROV1 ovarian; OVCAR-3 ovarian; HS 578T breast; NCI/ADR-RES ovarian; T-47D breast; BT-549 breast; MDA-MB-435 melanoma; SW-620 colon; MCF7 breast; HCT-116 colon; HCC-2998 colon; KM12 colon.
Common to all, as to experiment: NCI-60 one-dose screen, 48 h (100 = growth as untreated, 0 = no growth, -100 = all killed)
What all share (conditions): 10 µM unless noted

The panel holds about 83,000 compounds, 20% with a hit somewhere; the sample as a whole holds those more often.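 The endpoint reported here, percent growth, reads 100 for growth as untreated, 0 for no net growth and -100 for all cells dead.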 Values without a mark were called inactive. The source made the active and inactive calls. The calls were made as follows: active = growth percent below 10; inactive = the rest.

`C#CCOC(=O)[C@]1(C)CCC[C@]2(C)[C@H]3C[C@H]4C(C(C)C)=C[C@]3(CC[C@H]21)[C@@H]1C(=O)CCC(=O)[C@@H]14`: the growth in the assay on RPMI-8226 leukemia was 67.9%; with OVCAR-8 ovarian, 90.5%; in the assay on OVCAR-5 ovarian, 93.8%; in the assay with OVCAR-4 ovarian it was 73.9%; with SK-OV-3 ovarian it was 78.9%; in the assay on IGROV1 ovarian, 78.3%. The growth with OVCAR-3 ovarian was 95%; in the assay on HS 578T breast it was 80.8%; in the assay with NCI/ADR-RES ovarian it was 81.5%; in the assay with T-47D breast, 66.7%; in the assay with BT-549 breast, 91.7%; in the assay with MDA-MB-435 melanoma it was 97.7%. In addition, the growth with SW-620 colon was 86.9%; in the assay on MCF7 breast it was 83.2%; with HCT-116 colon it was 77.8%; in the assay on HCC-2998 colon, 102%; in the assay with KM12 colon it was 87%.

As to `COc1cc(C(=O)Nc2cc(O)c(C/C=C(\C)CCC=C(C)C)c(O)c2)cc2c1O[C@]1(C)CC[C@@H](O)C(C)(C)[C@H]1C2`, the growth in the assay with RPMI-8226 leukemia was -23.6% (active); in the assay on OVCAR-8 ovarian, 29.9%; in the assay with OVCAR-5 ovarian it was 48.5%; in the assay on OVCAR-4 ovarian it was 32.8%; with SK-OV-3 ovarian, 17.9%; in the assay with IGROV1 ovarian, 33.7%. Besides, the growth in the assay on OVCAR-3 ovarian was 5.54% (active); in the assay with HS 578T breast, -1.79% (active); in the assay with NCI/ADR-RES ovarian, 57.7%; in the assay on T-47D breast, 9.68% (active); in the assay on BT-549 breast, 18.4%; with MDA-MB-435 melanoma, 17.1%. Besides, the growth with SW-620 colon is 4.02% (active); with MCF7 breast it was 10.2%; with HCT-116 colon, 13.2%; in the assay on HCC-2998 colon it was 23.2%; in the assay on KM12 colon, 13.3%.

In the case of `Cc1nc2sc(C(=O)Nc3ccccc3)c(N)c2cc1C(C)O` (stereo unspecified), the growth with RPMI-8226 leukemia was 16.9%; in the assay with OVCAR-8 ovarian, 36.4%; in the assay on OVCAR-5 ovarian, 51.3%; in the assay with OVCAR-4 ovarian it was 64.5%; with SK-OV-3 ovarian it was 31%; in the assay on IGROV1 ovarian it was 40.2%. Also, the growth in the assay on OVCAR-3 ovarian is 21.8%; in the assay with HS 578T breast, 44.9%; in the assay on NCI/ADR-RES ovarian, 15.4%; in the assay on T-47D breast it was 44.6%; in the assay with BT-549 breast it was 74.3%; in the assay on MDA-MB-435 melanoma it was -41.1% (active). The growth with SW-620 colon was 26.4%; with MCF7 breast, 16.7%; in the assay with HCT-116 colon it was 30.2%; with HCC-2998 colon, 46.8%; in the assay on KM12 colon, 26.1%.

As to `Cc1ccc(C(=O)O)o1`, the growth in the assay with RPMI-8226 leukemia was 114%; in the assay on OVCAR-8 ovarian, 108%; with OVCAR-5 ovarian, 105%; in the assay on OVCAR-4 ovarian, 100%; in the assay on SK-OV-3 ovarian, 101%; in the assay with IGROV1 ovarian, 102%. Also, the growth is 103% with OVCAR-3 ovarian; 118% with HS 578T breast; 101% in the assay with NCI/ADR-RES ovarian; 102% in the assay on T-47D breast; 97.9% with BT-549 breast; 108% with MDA-MB-435 melanoma. Besides, the growth in the assay with SW-620 colon is 107%; in the assay with MCF7 breast it was 105%; in the assay on HCT-116 colon it was 96.1%; in the assay with HCC-2998 colon, 102%; with KM12 colon, 96.9%.

With `Cc1ccc(C(=O)/C(=C/c2ccc([N+](=O)[O-])cc2)S(=O)Cc2ccccc2)cc1` (stereo unspecified), the growth is -13% (active) with RPMI-8226 leukemia; 18.5% in the assay with OVCAR-8 ovarian; 39.5% in the assay on OVCAR-5 ovarian; 35% in the assay on OVCAR-4 ovarian; 80.2% with SK-OV-3 ovarian; -7.98% (active) with IGROV1 ovarian. The growth in the assay with OVCAR-3 ovarian was 0.0452% (active); in the assay on HS 578T breast it was -2.56% (active); with NCI/ADR-RES ovarian it was 14.3%; with T-47D breast it was -38.3% (active); with BT-549 breast it was 45.8%; in the assay on MDA-MB-435 melanoma, 19.7%. Also, the growth is 2.41% (active) in the assay with SW-620 colon; 1.83% (active) in the assay with MCF7 breast; -59.2% (active) in the assay on HCT-116 colon; 74.8% in the assay with HCC-2998 colon; 23.1% in the assay with KM12 colon.

Turning to `COc1ccc2nc(-c3ccc(OC)c(OC)c3)cc(-c3nnc(SCC(=O)Nc4ccc(C(C)=O)cc4)o3)c2c1`, the growth in the assay on RPMI-8226 leukemia was 90.8%; in the assay with OVCAR-8 ovarian, 102%; with OVCAR-5 ovarian it was 109%; with OVCAR-4 ovarian, 106%; in the assay with SK-OV-3 ovarian, 109%; in the assay on IGROV1 ovarian, 113%. In addition, the growth was 111% in the assay with OVCAR-3 ovarian; 97.3% in the assay on HS 578T breast; 108% in the assay on NCI/ADR-RES ovarian; 94.6% in the assay on T-47D breast; 102% with BT-549 breast; 103% in the assay with MDA-MB-435 melanoma. The growth in the assay on SW-620 colon was 103%; with MCF7 breast, 94.9%; in the assay on HCT-116 colon it was 89.7%; in the assay on HCC-2998 colon it was 111%; in the assay on KM12 colon it was 102%.

Regarding `Cc1c(Cl)cccc1NC(=O)c1sc2nc3c(cc2c1N)COCC3`, the growth in the assay with RPMI-8226 leukemia was 30.3%; in the assay with OVCAR-8 ovarian, 33.6%; in the assay with OVCAR-5 ovarian, 55.3%; with OVCAR-4 ovarian it was 60.9%; in the assay with SK-OV-3 ovarian, 26.5%; in the assay on IGROV1 ovarian it was 45.8%. Moreover, the growth in the assay with OVCAR-3 ovarian is 17.8%; in the assay on HS 578T breast, 40.1%; in the assay on NCI/ADR-RES ovarian, 6.51% (active); in the assay on T-47D breast it was 32.4%; in the assay on BT-549 breast, 49.6%; in the assay on MDA-MB-435 melanoma, -20% (active). The growth with SW-620 colon is 22.8%; in the assay with MCF7 breast, 16.4%; in the assay with HCT-116 colon, 19.7%; in the assay with HCC-2998 colon it was 65.1%; in the assay on KM12 colon it was 31.8%.

As for `O=C(Nc1cc(=O)[nH]c(=O)[nH]1)C(Cl)Cl`, the growth is 101% with RPMI-8226 leukemia; 102% in the assay with OVCAR-8 ovarian; 112% with OVCAR-5 ovarian; 112% in the assay on OVCAR-4 ovarian; 107% in the assay on SK-OV-3 ovarian; 108% in the assay with IGROV1 ovarian. For the same molecule, the growth is 113% with OVCAR-3 ovarian; 95.4% in the assay on HS 578T breast; 111% in the assay with NCI/ADR-RES ovarian; 91.4% in the assay on T-47D breast; 107% in the assay with BT-549 breast; 110% with MDA-MB-435 melanoma. For the same molecule, the growth in the assay on SW-620 colon is 100%; in the assay with MCF7 breast, 97.1%; in the assay on HCT-116 colon, 107%; with HCC-2998 colon it was 92.4%; in the assay with KM12 colon, 107%.

(Values after PubChem BioAssay (NCI).)
